# Only some compounds are listed: those with a hit (about 11% of all), similar ones and a draw of the others.
# ALOX12 inhib: inhibitors of human 12-lipoxygenase (ALOX12); actives 0.12% (n = 150,000); purified 12-hLO, xylenol orange hydroperoxide absorbance; Potency, µM (titrated, usually from 57.1 µM), usual class: inhibitors; P18054; further: nearly all actives have a fitted effect of over 55% in size
#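 Xylenol orange chromogenic assay: hydroperoxide from 12hLO oxidises Fe(II), giving red-shifted Fe(III)-XO absorbance. Conditions: 150 nM enzyme, 40 uM arachidonic acid, 25 mM Hepes pH 7.0, 0.01% Triton X-100, 30 min, room temperature.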
# PNC inhibitor: perinucleolar compartment assembly inhibition | AID 2417 | PC3M PTB-GFP, PNC prevalence imaging, 16 h; active compounds read low | actives 3.1% (n = 140,000) | activity change (PNC), negative = inhibition, % at 10 µM;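 active means readout at or below -70, meaning at least 70% loss of cells showing the perinucleolar compartment, a nuclear body marking cancer cells; inconclusive means readout between -30 and a set limit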
#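 Compounds are pinned in duplicate onto adhered PC3M cells stably expressing GFP-tagged PTB and incubated 16 h at 37 C. Cells are then fixed, nuclei stained with Hoechst, and PNC-positive cells counted.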
# IMPase Li cell: cell-permeable IMPase inhibitors with lithium potentiation; CHO-M1 cells, IP1 TR-FRET (IP-One), carbachol + lithium; Potency, µM (top dose mostly 59.4 µM), usual class: inhibitors; actives 0.35% (n = 210,000);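 further: IP1 builds up when IMPase is blocked and the TR-FRET signal falls; nearly all actives have a fitted effect of over 50% in size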
#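 Steps: plate 2000 CHO-M1 cells per well and culture 16–30 h; add compound and lithium; incubate 30 min, 37C; add d2-IP1 tracer and Eu cryptate anti-IP1 antibody in lysis buffer; read after 10 min at room temperature.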
# ALDH1A1 inh: blocks purified human ALDH1A1 activity | Purified ALDH1A1, NADH fluorescence, propionaldehyde substrate | Potency, µM (titrated, usually from 75.3 µM), usual class: inhibitors | actives 7.3% (n = 220,000) | AID 1030; active means well fitted inhibition curve with a large enough effect, not every such curve was filed as active; inconclusive means small, poorly fitted or top-dose-only effect, or another doubt; inactive means no such curve, though single readings can be large or run the other way
# Target sequence (P00352 whole entry, looked up): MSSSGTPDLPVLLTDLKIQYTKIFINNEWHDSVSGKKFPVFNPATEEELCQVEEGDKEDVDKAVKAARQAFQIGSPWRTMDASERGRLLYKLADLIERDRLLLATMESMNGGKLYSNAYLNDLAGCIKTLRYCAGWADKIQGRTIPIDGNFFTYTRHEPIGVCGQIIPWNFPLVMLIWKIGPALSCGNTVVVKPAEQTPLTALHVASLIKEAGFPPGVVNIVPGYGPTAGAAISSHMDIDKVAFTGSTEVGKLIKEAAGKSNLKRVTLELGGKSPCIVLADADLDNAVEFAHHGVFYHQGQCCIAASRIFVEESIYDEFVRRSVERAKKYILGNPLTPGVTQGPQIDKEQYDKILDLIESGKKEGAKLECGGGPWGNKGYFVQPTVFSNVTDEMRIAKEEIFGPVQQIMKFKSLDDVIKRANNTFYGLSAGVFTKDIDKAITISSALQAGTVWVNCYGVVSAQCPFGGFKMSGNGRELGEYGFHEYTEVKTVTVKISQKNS
# IMPase cell inh: membrane-permeable compound that blocks inositol monophosphatase. P97697. CHO-M1 cells, IP1 accumulation, HTRF TR-FRET ratio. inhibition (IP1 accumulation), % at 46.1 µM. 120,000 tested, under 10 active. AID 901; active means well fitted curve in the direction sought with a large enough effect in the signal ratio, not every such curve was filed as active; inconclusive means small, poorly fitted or top-dose-only effect, or a change in a side signal; inactive means no such curve, though single readings can be large or run the other way; the % refers to the signal ratio;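 further: cells stimulated with carbachol in lithium chloride buffer; higher means more IMPase inhibition seen as more IP1 and lower FRET ratio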
# Target sequence (P97697 whole entry, looked up): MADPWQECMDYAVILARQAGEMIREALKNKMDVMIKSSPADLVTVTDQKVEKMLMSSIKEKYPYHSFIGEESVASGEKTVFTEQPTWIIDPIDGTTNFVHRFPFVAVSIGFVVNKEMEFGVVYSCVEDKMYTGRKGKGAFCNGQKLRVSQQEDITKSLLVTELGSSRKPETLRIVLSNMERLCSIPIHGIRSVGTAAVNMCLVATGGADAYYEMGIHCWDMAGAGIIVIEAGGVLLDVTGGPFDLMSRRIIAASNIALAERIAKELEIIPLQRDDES
#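 CHO-M1 cells (CHO stably expressing M1 receptor), compound up to 46 uM final, stimulated with carbachol (50 uM as added) in buffer with 50mM LiCl, pH 7.4, 30 min at 37C. Cytosolic IP1 read by TR-FRET; AC50 from Hill fits.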
# HPGD block: blocks human HPGD enzyme activity; P15428; Potency, µM, hits mostly inhibitors; actives 4.3% (n = 150,000); AID 894; purified HPGD, NADH fluorescence kinetic, PGE2 substrate; active means well fitted inhibition curve with a large enough effect, not every such curve was filed as active; inconclusive means small, poorly fitted or top-dose-only effect, or another doubt; inactive means no such curve, though single readings can be large or run the other way
#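 20 nM HPGD preincubated 15 min at room temperature with compound in 50 mM Tris-HCl pH 8, 0.01% Tween 20. Started with 1 mM NAD+ and 30 uM prostaglandin E2; NADH fluorescence (360/450 nm) read 5 times over 30-s intervals, last minus first.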
# Hits are given with their value; n = inactive; u = inconclusive; x = not tested or not shown; [ ] = remark or other dose. Unless noted, the call rests on the fitted dose curve; in most records, active means well fitted curve in the direction sought with a large enough effect; inconclusive means small, poorly fitted or top-dose-only effect, or another doubt; inactive means no such curve, though single readings can be large; an effect the other way counts as inactive or inconclusive.
SMILES,ALOX12 inhib,PNC inhibitor,IMPase Li cell,ALDH1A1 inh,IMPase cell inh,HPGD block
COc1cccc(C(=O)N2c3ccccc3Sc3ccccc32)c1,n,u,n,n,n,14µM
Cc1ccc(-n2c(O)c(C=NCc3ccccn3)c3ccccc3c2=O)cc1C,n,n,n,n,x,n
COc1ccc(-c2ccc(C(=S)N3CCN(C(C)=O)CC3)o2)cc1,n,u,n,11µM,n,11µM
Cc1cccc(NC(=O)Cn2cnc3c(oc4ccccc43)c2=O)c1,x,x,n,n,x,x
COCCn1c(=O)c(-c2ccc(Cl)cc2)nc2cnc(Oc3ccc(OC)cc3)nc21,n,x,n,u,x,u
Cc1cc(C(=O)CSc2nc3ccccc3[nH]2)c(C)n1CC1CCCO1 (stereo unspecified),n,n,n,u,n,16µM
CC(C)NC(=O)CN1CCN(C(=O)CCl)CC1,x,x,n,3.2µM,x,x
Cc1ccc(C(=O)OCn2nnc3ccccc3c2=O)cc1[N+](=O)[O-],x,x,n,u,x,x
CC(=O)S[C@@H]1CC2=CC(=O)CC[C@@]2(C)[C@H]2CC[C@]3(C)[C@H](CC[C@@]34CCC(=O)O4)[C@H]12,n,x,x,x,n,x
CCCC(=O)Nc1ccc(-c2ccc(NC(=O)CCC)cc2)cc1,n,n,n,n,n,n
Cc1ccc(N/N=C(/Sc2nnnn2-c2ccccc2)C(=O)c2ccccc2)cc1,n,n,n,3.2µM,x,n
COc1ccc(N2CCN(C(=S)Nc3cc(C)cc(C)c3)CC2)cc1,n,-106,n,n,n,n
O=C(CSc1nnnn1-c1ccc(F)cc1)c1ccc(O)c(O)c1,x,x,n,22.4µM,x,x
CCOC(=O)C1(CC2CCCCO2)CCN(S(=O)(=O)c2ccsc2)CC1 (stereo unspecified),x,x,n,u,x,x
CCN(c1ccccc1)S(=O)(=O)c1cc(C(=O)Nc2ccccc2Cl)ccc1F,n,u,n,n,n,n
CC(=O)O[C@@H](C)C#C[Si](C)(C)c1ccccc1,x,x,n,n,x,n
CCOC(=O)N1CCN(CC(=O)c2ccc3c(c2)CCN3C(C)=O)CC1,n,n,n,25µM,n,n
COc1ccc(Oc2ncc3nc(-c4cc(F)cc(F)c4)c(=O)n(CCC#N)c3n2)cc1,n,x,n,u,x,u
CCOC(=O)c1c(C)[nH]c(C2=NNC(=Nc3ccccc3OC)SC2)c1C,n,n,n,n,n,n
O=C(c1ccc(O)cc1)c1ccc(C(=O)c2ccc(O)cc2)cc1,n,n,n,n,n,22µM
Cc1cccc(OCCn2c(-c3ccc(Cl)cc3)nc3ccccc3c2=O)c1C,x,x,x,x,n,x
CC1=CC(=O)C(C(C)C)=C/C1=N/OC(=O)c1cccc([N+](=O)[O-])c1,n,n,n,u,n,u
CN(C)c1ccc(CN(C(=O)COc2ccc(F)cc2)C2CCS(=O)(=O)C2)cc1 (stereo unspecified),n,n,n,u,n,n
C=CC[C@@H]1C=C[C@H](O/N=C(\C)CCN2CCc3nc(-c4ccccc4)c(-c4ccccc4)cc3C2)[C@H](CO)O1,x,x,x,n[13.5 µM],x,x
CC1CC(C)CN(CCOc2ccccc2-c2ccccc2)C1 (stereo unspecified),n,u,n,u,x,n
SMILES,ALOX12 inhib,PNC inhibitor,IMPase Li cell,ALDH1A1 inh,IMPase cell inh,HPGD block
COC(=O)C/C=C\[C@@H](C)[C@@H](/C=N\O[C@@H](C)c1cc(-c2c(C)cc(C)cc2C)no1)OC,x,x,x,n[13.5 µM],x,x
N[C@@]1(C(=O)O)CN[C@@H](C(=O)O)C1,x,x,n,n,x,x
COc1ccc(-c2cc(C(F)(F)F)nc(S(C)(=O)=O)n2)cc1,n,n,n,u,n,u
O=C(CN1CCCCC1)N1CCN(C(=O)CN2CCCCC2)CC1,n,n,n,n,n,n
COc1ccc(-c2cc(C3CC3)nc3sc(C#N)c(N)c23)cc1,n,u,n,u,n,u
O=C(N/N=C/c1ccncc1)c1cccc(NC(=O)c2ccccc2Cl)c1,n,n,n,12.6µM,x,n
O=C(CSc1nnnn1C1CCCCC1)Nc1ccccc1F,x,x,n,4µM,x,x
CN(C)S(=O)(=O)c1cc(S(=O)(=O)N(C)C)c(Cl)cc1N,n,n,n,13µM,n,n
CCOc1ccc(C2C(C(=O)c3ccco3)=C(O)C(=O)N2Cc2cccnc2)cc1OC (stereo unspecified),n,n,11µM,25µM,n,n
COC(=O)c1ccccc1NC(=O)CSc1nc(-c2ccco2)cc(C(F)(F)F)n1,n,-82,n,n,n,n
CCC(=O)O[C@@]1(C(=O)SCF)[C@@H](C)C[C@H]2[C@@H]3C[C@@H](F)C4=CC(=O)C=C[C@@]4(C)[C@]3(F)[C@@H](O)C[C@]21C,n,x,n,n,n,n
COc1ccc(-c2nc(-c3cccc(C)c3)[nH]c(=O)c2C#N)cc1,n,u,n,u,n,u
CC(=O)c1cccc(CN2CCCC(CCC(=O)NCc3ccc(C)o3)C2)c1 (stereo unspecified),x,x,n,u,x,x
CC1CCCCN1CC(=O)Nc1ccc(N2CCCCCC2)cc1 (stereo unspecified),x,x,n,20µM,x,x
N#Cc1sc2nc(-c3cccs3)cc(-c3ccc(Cl)cc3)c2c1N,n,n,10µM,n,u,n
CC[C@H](C(=O)c1cccs1)C(O)(C(F)(F)F)C(F)(F)F,n[11.4 µM],x,n,n[13.5 µM],x,n
CC(=O)Nc1cn(-c2ccccc2)nc1-c1ccccc1,x,x,n,n,x,x
CCSc1nnc2c(n1)OC(CC)N(C(C)=O)c1ccccc1-2 (stereo unspecified),x,x,x,x,n,x
c1ccc(CNc2oc(-c3ccccc3)nc2-c2cccc3ccccc23)cc1,n,x,n,u,x,n
O=C(c1ccc(F)cc1)C1CCN(C(=O)NC2CCCCC2)CC1,n,n,n,11µM,n,n
O=C(c1csnn1)N1CCC2(CCCN(Cc3ccccc3)C2)CC1,n,x,n,n,x,n
CCCC(=O)Nc1ccc(Nc2ccccc2)cc1,n,u,n,u,x,16µM
Cc1ccc2[nH]cc(C(=O)NCc3cccs3)c(=O)c2c1,n,u,n,15.8µM,n,n
COc1ccc(N2C(=O)CC(N3CCN(c4ccc(S(C)(=O)=O)cc4)CC3)C2=O)cc1 (stereo unspecified),n,n,n,22µM,n,n
CC(C)(C)Nc1nc(OCC(F)(F)F)nc(OCC(F)(F)F)n1,n,-107,n,n,n,n
FC(F)(F)c1ccccc1-c1ccc2ncnc(N3CCOCC3)c2c1,x,x,n,u,x,x
COc1ccc2nc(S(=O)Cc3ncc(C)c(OC)c3C)[nH]c2c1 (stereo unspecified),n,n,n,n,n,28µM

# Compound activity from PubChem.
